Among the data in PubChem BioAssay (NCATS) are Potency and outcome values, retold here.

Records with an inconclusive call do not appear. The source made the active and inactive calls. The call rests on the fitted dose curve; in most records, active means well fitted curve in the direction sought with a large enough effect; inconclusive means small, poorly fitted or top-dose-only effect, or another doubt; inactive means no such curve, though single readings can be large; an effect the other way counts as inactive or inconclusive.

The nature of test [1]: P-glycoprotein substrates identified in KB-3-1 adenocarcinoma cell line, qHTS therapeutic library screen (AID 1346986). Further: nearly all actives have a fitted effect of over 60% in size. The method in brief: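 Compounds were tested in dose-response against KB-3-1 and KB-8-5-11 cells at 37 degree C for 72 h, and viability was measured by luminescence. AC50 values came from curve fitting with class-based activity calls.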
Test [2] is described as follows: P-glycoprotein substrates identified in KB-8-5-11 adenocarcinoma cell line, qHTS therapeutic library screen (AID 1346987). Further: nearly all actives have a fitted effect of over 65% in size. The essentials: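 KB-8-5-11: colchicine-selected sub-line of KB-3-1 over-expressing P-gp; assay medium lacked colchicine. 72 h drug exposure at 37 degree C, CellTiter-Glo.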

On to `C[C@H]1CC[C@@]2(OC1)O[C@H]1CC3C4CC=C5C[C@H](O)C[C@@H](O[C@@H]6O[C@@H](C)[C@H](O)[C@@H](O)[C@H]6O[C@@H]6O[C@@H](C)[C@H](O)[C@@H](O)[C@H]6O)[C@]5(C)C4CC[C@]3(C)[C@H]1[C@@H]2C` (stereo partly drawn), for which the Potency result in test [1] and in test [2] was “inactive” each time.

With `CCCCCCc1cccc(NC(=O)[C@H](N)CCP(=O)(O)O)c1`, the outcome in test [1] and in test [2] was “inactive [at 9.29 µM]” throughout.

With `CC(C)=CCc1ccc(Oc2c(O)cc(C)cc2CO)c(C(=O)O)c1O`, the Potency result in test [1] and in test [2] was “inactive” in each case.

On to `CN1C(=O)c2ccccc2-n2c(nc3ccccc3c2=O)[C@@]12O[C@H]2c1ccccc1`, for which the Potency entry in test [1] and in test [2] was “inactive” in each case.

`COC(=O)C1=CO[C@@H](O[C@@H]2O[C@H](CO)[C@@H](O)[C@H](O)[C@H]2O)[C@@H]2[C@@H](C)[C@@H](O)C[C@H]12`: the Potency result in test [1] and in test [2] was “inactive” in each case.

For `CNC(=O)O[C@H]1COc2ccc(N3CCN(C4COC4)CC3)cc2[C@@H]1NC(=O)c1ccc(F)cc1`, the Potency entry in test [1] and in test [2] was “inactive” each time.

Consider `CC(=O)O[C@H]1CC[C@@]2(CI)C(=CC[C@@H]3[C@@H]2CC[C@]2(C)[C@@H]([C@H](C)CCCC(C)C)CC[C@@H]32)C1`, for which the outcome in test [1] and in test [2] was “inactive [at 9.29 µM]” throughout.

In the case of `O=C(/C=C/c1ccc(O)cc1)OCC1=C[C@@H](O)[C@@H]2C=CO[C@@H](O[C@@H]3O[C@H](CO)[C@@H](O)[C@H](O)[C@H]3O)[C@H]12`, the Potency result in test [1] and in test [2] was “inactive” each time.

In the case of `COC(=O)C1=COC(O[C@@H]2O[C@H](CO)[C@@H](O)[C@H](O)[C@H]2O)/C(=C\COC(=O)c2ccc(OC3OC(CO)C(O)C(O)C3O)c(OC)c2)C1CC(=O)OCCc1ccc(O)cc1` (stereo partly drawn), the outcome in test [1] and in test [2] was “inactive [at 9.29 µM]” throughout.
